PubChem BioAssay (Tox21)
Records with an inconclusive call do not appear. Activity calls are given as the source filed them. Calls follow the shape of the full dose curve.

molecular target: Peroxisome proliferator-activated receptor delta (Homo sapiens) (UniProt Q03181); assay: qHTS assay to identify small molecule agonists of the peroxisome proliferator-activated receptor delta (PPARd) signaling pathway (AID 743212); details: HEK293H PPARd-UAS-bla, beta-lactamase FRET ratio, 17 h; series mostly up to 62.6 µM; activation: at the top concentration
Text: U.S. Tox21 Program National Center for Advancing Translational Sciences [NCATS] NIH Chemical Genomics Center [NCGC] U.S. Environmental Protection Agency [EPA] National Institutes of Environmental Health Sciences [NIEHS] National Toxicology Program [NTP] U.S. Food and Drug Administration [FDA] Tox21 Assay Overview: The peroxisome proliferator-activated receptors (PPARs) are lipid-activated transcription factors of the nuclear receptor superfamily with three distinct subtypes namely PPAR alpha, PPAR delta (PPARd) and PPAR gamma. All these subtypes heterodimerizes with Retinoid X receptor (RXR) and have different physiological functions. […] To identify the compounds that activate PPAR-delta signaling, GeneBLAzer PPAR delta UAS-bla HEK293H cell line (Invitrogen, Carlsbad, CA, USA) containing a beta-lactamase reporter gene under the control of an Upstream Activator Sequence (UAS) was used to screen the Tox21 compound library.
Tox21 Assay Protocol Summary: PPARd-bla cells were dispensed at 3000 cells/6uL/well in 1536-well black wall/clear bottom plates using a Multidrop Combi (Thermo Fisher Scientific, Waltham, MA) dispenser. After the assay plates were incubated at 37 C and 5% CO2 for 5 h, 23 nL of compounds dissolved in DMSO, positive controls or DMSO only was transferred to the assay plate by a Pintool station (Kalypsys, San Diego, CA). The assay plates were incubated at 37C for 17 h. After 1 uL of LiveBLAzerTM B/G FRET substrate was added using a Bioraptr Flying Reagent Dispenser (FRD) workstation (Beckman Coulter, Indianapolis, IN, USA), the plates were incubated at room temperature for 2 h, and fluorescence intensity was measured by an Envision plate reader (PerkinElmer, Shelton, CT).
% is scaled to controls: 0 for no effect and ±100 for the full control effect.

Chain of Peroxisome proliferator-activated receptor delta (Homo sapiens) (Q03181 whole entry, looked up): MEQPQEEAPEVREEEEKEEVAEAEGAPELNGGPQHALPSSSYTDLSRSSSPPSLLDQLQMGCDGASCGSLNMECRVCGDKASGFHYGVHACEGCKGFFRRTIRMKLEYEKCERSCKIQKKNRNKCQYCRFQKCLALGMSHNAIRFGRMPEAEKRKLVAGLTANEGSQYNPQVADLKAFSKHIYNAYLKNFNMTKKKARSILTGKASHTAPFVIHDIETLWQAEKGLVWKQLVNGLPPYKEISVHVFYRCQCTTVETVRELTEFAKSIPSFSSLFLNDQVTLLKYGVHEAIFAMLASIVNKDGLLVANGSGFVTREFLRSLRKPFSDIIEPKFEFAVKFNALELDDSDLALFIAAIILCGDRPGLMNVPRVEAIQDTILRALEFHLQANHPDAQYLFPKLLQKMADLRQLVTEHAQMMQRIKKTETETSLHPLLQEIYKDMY

SMILES | activation
CCOC(=O)c1cc(=O)c2c(OCC(COc3cccc4oc(C(=O)OCC)cc(=O)c34)OC(=O)[C@@H](N)CCCCN)cccc2o1 | -0.729% (inactive)
CC(C)(C)C1CCCCC1=O (stereo not given) | -3.73% (inactive)
O=C(O)C(=O)Cc1c[nH]c2ccccc12 | 0.857% (inactive)
CCN(CC)C(=O)N(CC)CC | 0.192% (inactive)
COC(=O)N[C@H](C(=O)N[C@@H](Cc1ccccc1)[C@@H](O)CN(Cc1ccc(-c2ccccn2)cc1)NC(=O)[C@@H](NC(=O)OC)C(C)(C)C)C(C)(C)C | -5.33% (inactive)
COc1ccccc1N1CCN(CCCNc2cc(=O)n(C)c(=O)n2C)CC1 | -3.43% (inactive)
Oc1ccccc1C=NCc1ccccc1 | 0.189% (inactive)
CC(C)=CCCC(C)CCOC=O (stereo not given) | 0.108% (inactive)
CNCCC(Oc1ccccc1OC)c1ccccc1 (stereo not given) | -4.21% (inactive)
CN1CCN(c2c(F)cc3c(=O)c(C(=O)O)cn(CCF)c3c2F)CC1 | 3.79% (inactive)
CCC(=O)O[C@]1(C(=O)SCF)[C@H](C)C[C@H]2[C@@H]3C[C@H](F)C4=CC(=O)C=C[C@]4(C)[C@@]3(F)[C@@H](O)C[C@@]21C | 0.042% (inactive)
Cc1nc(N)nc(N)c1-c1ccc(Cl)c(Cl)c1 | -2.53% (inactive)
O=C1C=CC(=O)O1 | -4.24% [at 81.1 µM] (inactive)
CC/C=C\CCOC(=O)CCCCC | -3.5% (inactive)
CCCCCCCCOC(=O)CCCCCCCCC(=O)OCCCCCCCC | 1.95% (inactive)
CC(=O)OC1C2(C)CCC(C2)C1(C)C (stereo not given) | 0.31% (inactive)
COc1cc(C)ccc1C(C)C | 3.7% (inactive)
O=C(O)[C@@H](O)[C@H](O)[C@H](O)[C@@H](O)C(=O)O | 0.231% (inactive)
COC(=O)C(C)O (stereo not given) | 1.8% [at 81.1 µM] (inactive)
O=Cc1ccc(F)c(Br)c1 | -1.11% (inactive)

SMILES | activation
CCN(CC)CC1CCCCN1CC(=O)N1c2ccccc2C(=O)Nc2cccnc21 (stereo not given) | -0.713% (inactive)
CC(C)Nc1nc(N)nc(Cl)n1 | -3.4% (inactive)
ICCc1ccccc1 | 1.14% (inactive)
CN(CC1(C)CCCO1)S(=O)(=O)c1ccc(Cl)c(S(N)(=O)=O)c1 (stereo not given) | -2.9% (inactive)
Cc1ccc(C=O)s1 | 2.74% (inactive)
NCCCN1CCN(CCCN)CC1 | 2.54% (inactive)
CCCCN1C[C@H](O)[C@@H](O)[C@H](O)[C@H]1CO | 2.01% (inactive)
O=C(O)c1cccc(Cl)c1Cl | 7.29% (inactive)
CC(C)C1=CC2=CC[C@@H]3[C@](C)(CCC[C@@]3(C)C(=O)O)[C@H]2CC1 | -3.64% (inactive)
COc1ccccc1OCC(O)COC(N)=O (stereo not given) | 4.58% (inactive)
O=S(=O)(O)C(F)(F)F | -1.87% (inactive)
OCC(CBr)(CBr)CBr | 2.92% (inactive)
C=CC(C)(O)CC/C=C(\C)CCC=C(C)C (stereo not given) | 1.11% (inactive)
CCCC(CCC)(C(=O)OCC)C(=O)OCC | 2.96% (inactive)
CC(C)O | -14.7% [at 81.1 µM] (inactive)
CCOC(=O)c1ccccc1O | 3.62% (inactive)
Cc1c[nH]c(=S)[nH]c1=O | -7.24% (inactive)
CN1CCN(N)CC1 | 2.2% (inactive)
CO[Si](C)(C)OC | -0.0177% (inactive)
CN1[C@@H]2CC[C@H]1CC(OC(=O)c1c[nH]c3ccccc13)C2 (stereo not given in full) | 0.81% (inactive)
